Results on 45 compounds are retold here after publication PMC4336329 (PLoS ONE, 2015).

In all, about 310,000 compounds went through this assay and about 14,000 (4.5%) showed an effect of 50% or more. Effects have a minus sign here. This excerpt belongs to a sample that is enriched for strong results.
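Also: peak tail current of the secondary pulse compared with the same well before compound.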

The target in the assay is human ether-à-go-go-related gene (hERG) potassium channel (human, UniProt Q12809). Kind of assay: primary screen, population patch clamp on CHO cells stably expressing hERG; higher = less effect of the substance.
Chain of human ether-à-go-go-related gene (hERG) potassium channel (Q12809 whole entry, looked up): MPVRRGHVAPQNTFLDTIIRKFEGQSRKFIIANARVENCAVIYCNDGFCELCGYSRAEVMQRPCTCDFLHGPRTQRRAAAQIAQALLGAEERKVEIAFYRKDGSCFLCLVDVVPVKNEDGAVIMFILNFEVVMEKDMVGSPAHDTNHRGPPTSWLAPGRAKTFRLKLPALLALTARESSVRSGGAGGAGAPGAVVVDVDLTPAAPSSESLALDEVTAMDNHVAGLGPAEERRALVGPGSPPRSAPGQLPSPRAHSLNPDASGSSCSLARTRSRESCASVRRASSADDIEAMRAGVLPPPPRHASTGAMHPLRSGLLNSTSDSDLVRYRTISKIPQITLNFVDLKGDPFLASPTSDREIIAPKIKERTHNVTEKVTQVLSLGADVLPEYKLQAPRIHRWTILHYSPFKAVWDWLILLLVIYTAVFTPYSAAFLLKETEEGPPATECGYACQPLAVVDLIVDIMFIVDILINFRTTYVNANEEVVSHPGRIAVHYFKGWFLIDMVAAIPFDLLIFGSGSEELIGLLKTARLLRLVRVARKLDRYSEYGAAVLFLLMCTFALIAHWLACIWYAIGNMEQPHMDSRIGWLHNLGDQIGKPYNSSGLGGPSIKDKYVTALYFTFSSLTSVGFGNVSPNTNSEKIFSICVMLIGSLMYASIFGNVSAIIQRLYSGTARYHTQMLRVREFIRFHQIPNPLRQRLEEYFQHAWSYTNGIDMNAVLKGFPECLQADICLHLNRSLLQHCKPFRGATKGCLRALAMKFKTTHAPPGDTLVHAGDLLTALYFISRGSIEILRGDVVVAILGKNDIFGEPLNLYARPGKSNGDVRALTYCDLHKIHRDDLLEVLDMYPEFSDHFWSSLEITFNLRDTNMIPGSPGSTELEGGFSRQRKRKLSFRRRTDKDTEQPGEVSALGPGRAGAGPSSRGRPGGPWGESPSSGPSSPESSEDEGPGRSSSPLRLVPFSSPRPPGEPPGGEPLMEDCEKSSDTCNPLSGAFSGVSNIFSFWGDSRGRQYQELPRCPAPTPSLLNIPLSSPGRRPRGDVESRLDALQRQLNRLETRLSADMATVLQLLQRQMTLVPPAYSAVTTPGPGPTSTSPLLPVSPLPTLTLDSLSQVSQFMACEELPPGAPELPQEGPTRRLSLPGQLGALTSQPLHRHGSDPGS
Regarding `Cc1ccccc1N1CCN(C2CCCN(C(=O)c3cc(CC(C)C)nn3C)C2)CC1` (stereo not drawn), the “hERG current change (%, negative = inhibition) at 10uM” value was -31.7%. Next, `Cc1ccc(O)c(Nc2ncnc3ccccc23)c1.Cl`: 11.8%. Next, `O=C(NCc1cccs1)C1CCC(CNS(=O)(=O)c2ccccc2)CC1` (stereo not drawn): -2.7%; `CCC(C)NC(=O)c1ccccc1NC(=O)/C(=C/c1ccc(OC)cc1)c1ccccc1` (stereo not drawn): 3.99%; `CCNC(=O)CC1SC(=Nc2ccc(Cl)cc2)N(CC)C1=O` (stereo not drawn): -0.837%.

In the case of `CC(C)(C)C(=O)CSc1nnc(-c2cccs2)n1CC1CCCO1` (stereo not drawn), the “hERG current change (%, negative = inhibition) at 10uM” value is recorded as -12.4%.

For `CCOc1ccc(S(=O)(=O)NCC(c2ccc3c(c2)OCO3)N2CCN(C)CC2)cc1` (stereo not drawn), the “hERG current change (%, negative = inhibition) at 10uM” value is -59.2%. The same measure for `COc1ccccc1N1CCN(Cc2cccc(OC)c2OC)CC1`: -12.5%. The same measure for `COc1ccc(NC(=O)C(OC(=O)c2cnccn2)c2ccccc2)cc1Cl` (stereo not drawn): 24.7%; for `CCOc1ccccc1CN1CCN(C2CCOCC2)CC1CCO` (stereo not drawn): 9.47%; for `Cc1ccc(C(=O)N2CCN(c3cc4c(cc3[N+](=O)[O-])n(C)c(=O)n4C)CC2)cc1`: -66.6%. Turning to `Cc1ccccc1C(=O)c1cccn1CC(=O)NCCN1CCN(c2cccc(C)c2C)CC1`, the “hERG current change (%, negative = inhibition) at 10uM” value is given as -69.5%. The same measure for `Cc1cc(OCC(=O)N2CCN(c3ccccn3)CC2)cc(C)c1Br`: -32.3%; for `CC(C)c1nc2oc3c(NCc4ccccn4)ncnc3c2c2c1COC(C)(C)C2`: 5.62%.

As to `CCOC(=O)N1CCN(Cc2nc(-c3ccccc3)no2)CC1`, the “hERG current change (%, negative = inhibition) at 10uM” value was 2%.

In the case of `Cc1ccccc1NC(=O)C1C2CCCCC21` (stereo not drawn), the “hERG current change (%, negative = inhibition) at 10uM” value is recorded as 6.99%. For the compound `CCOc1ccc(OCCC(=O)OCC(=O)N2CCN(c3ccc(OC)cc3)CC2)cc1`, the “hERG current change (%, negative = inhibition) at 10uM” value is given as 6.92%. As for `CC(=O)c1cc2ccccc2oc1=O`, the “hERG current change (%, negative = inhibition) at 10uM” value is 2.96%. Next, `Cl.NS(=O)(=O)c1ccc(CCNCc2cccnc2)cc1`: 18.4%; `Cc1ccc(NC(=O)N2CCC(NC(=O)C(C)(C)C)CC2)cc1`: 10.1%; `COc1ccc(OC)c(N(CC(=O)NCCSC2CCCCC2)S(=O)(=O)c2ccccc2)c1`: 16%.

As to `COc1ccc(CCN2C(=O)N(c3ccc(OC)cc3)C(=O)C2CC(=O)Nc2ccc(OC)cc2)cc1` (stereo not drawn), the “hERG current change (%, negative = inhibition) at 10uM” value was determined as 7.46%.

Consider `CC(=O)Nc1cccc(NC(=O)COc2ccc3c(c2)OCO3)c1`, for which the “hERG current change (%, negative = inhibition) at 10uM” value was 4.48%. Next, `Br.CC1(C(=O)CSc2ncn[nH]2)CCC(=O)O1` (stereo not drawn): 2.21%; `C/C(=N/NC(=O)CNC(=O)C1COc2ccccc2O1)c1ccc2c(c1)OCCO2` (stereo not drawn): -1.69%.

Consider `CC1CCCC(C)N1CCCNC(=O)Cn1ncc2c3ccccc3n(C)c2c1=O` (stereo not drawn), for which the “hERG current change (%, negative = inhibition) at 10uM” value is on record as -36.9%. The same measure for `CN1CCN(C(=O)c2ccccc2NC(=O)CCN2C(=O)c3ccccc3C2=O)CC1`: -3.71%; for `O=C(COc1coc(CN2CCc3ccccc3C2)cc1=O)Nc1ccc([N+](=O)[O-])cc1`: -31.7%; for `Cc1cc(-c2nn(-c3ccccc3F)cc2CN2CCCC(O)C2)c(C)s1` (stereo not drawn): -9.16%. The same measure for `Cc1ccc(CC(=O)N2CCN(C(=O)c3ccco3)CC2)cc1`: -7.76%; for `Cc1ccc(Nc2c(-c3ccc(N4CCOCC4)cc3)nc3ncccn23)cc1C`: 7.71%. Turning to `COc1ccc(N2CCN(c3nc4c(c(=O)n(C)c(=O)n4C)n3CCCc3ccccc3)CC2)cc1`, the “hERG current change (%, negative = inhibition) at 10uM” value turned out to be 13.4%. Next, `COc1cc(C(=O)Nc2ccc(S(=O)(=O)Nc3nccc(C)n3)cc2)cc(OC)c1OC`: 12.9%; `COc1ccc(NS(=O)(=O)c2cccc(C(=O)N3CCC3)c2)cc1`: 10.5%; `CCC(C)c1ccc(S(=O)(=O)N2CCN(c3ccccn3)CC2)cc1` (stereo not drawn): 24.6%.

`Cc1ccc(S(=O)(=O)N2CCC(CN3C(=O)c4cccc5cccc(c45)C3=O)CC2)cc1`: the “hERG current change (%, negative = inhibition) at 10uM” value is reported as 11.3%.

For `CCCCN(CC(O)COc1cccc(C)c1)CC(O)COc1cccc(C)c1` (stereo not drawn), the “hERG current change (%, negative = inhibition) at 10uM” value is reported as -81.7%. The same measure for `CCN(CC)CCSc1nc(O)c(Cc2ccccc2)c(=O)n1-c1ccccc1.Cl`: 15.8%.

In the case of `O=C(/C=C/c1ccc(Cl)cc1)N1CCN(c2ccccc2[N+](=O)[O-])CC1`, the “hERG current change (%, negative = inhibition) at 10uM” value was -75.4%.

Regarding `CCc1ccc(OCC(=O)NNC(=O)c2cnccn2)c(Br)c1`, the “hERG current change (%, negative = inhibition) at 10uM” value came out at -5.95%.

On to `COc1ccc(C(=O)NCC(=O)NCC(=O)OCc2ccc(Cl)cc2)cc1`, for which the “hERG current change (%, negative = inhibition) at 10uM” value turned out to be -6.07%.

In the case of `CCc1ccc(NC(=O)C2CCCCC2C(=O)O)cc1` (stereo not drawn), the “hERG current change (%, negative = inhibition) at 10uM” value was 11.8%. Next, `Cc1ccc(C(c2nnnn2Cc2cccs2)N2CCN(C(=O)c3ccco3)CC2)cc1` (stereo not drawn): -62.5%; `Oc1ccccc1-[n+]1c(-c2ccccc2)cc(-c2ccccc2)c(O)c1-c1ccccc1.[O-][Cl+3]([O-])([O-])[O-]`: 15.1%. The same measure for `Cc1ccccc1CN1CCN(Cc2ccccc2)CC1.O=C(O)C(=O)O`: -7.72%.
